# Source: the supplement of paper PMC8728848
# This excerpt belongs to a sample that is enriched for the strongest signals.
# B1: Flo1 (Saccharomyces cerevisiae), P32768 (protein)
# chain: SGATEACLPAGQRKSGMNINFYQYSLKDSSTYSNAAYMAYGYASKTKLGSVGGQTDISIDYNIPCVSSSGTFPCPQEDSYGNWGCKGMGACSNSQGIAYWSTDLFGFYTTPTNVTLEMTGYFLPPQTGSYTFKFATVDDSAILSVGGATAFNCCAQQQPPITSTNFTIDGIKPWGGSLPPNIEGTVYMYAGYYYPMKVVYSNAVSWGTLPISVTLPDGTTVSDDFEGYVYSFDDDLSQSNCTVPDPSNY
# Key:
# Assay in all cases: glycan array binding signal (z-score within array); higher = stronger binding
# Settings in all cases: glycan notation: IUPAC condensed, linker removed
# [1] = biological target: Fuc(a1-2)Gal(b1-3)GalNAc(b1-4)[Neu5Ac(a2-3)]Gal(b1-4)Glc
# Outline: (§1)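 Negative Z-scores can be read as non-binding. The Z-score is calculated within each array and then averaged across arrays of one protein sequence at different concentrations or buffers and across linkers. Arrays, 3228 in all, were curated from the Consortium for Functional Glycomics database and kept only where the protein sequence was available.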
# [2] = biological target: Fuc(a1-2)Gal(b1-3)GlcNAc(b1-2)Man(a1-3)[Fuc(a1-2)Gal(b1-3)GlcNAc(b1-2)Man(a1-6)]Man(b1-4)GlcNAc(b1-4)[Fuc(a1-6)]GlcNAc
# Outline: as §1
# [3] = biological target: Fuc(a1-2)Gal(b1-3)[Fuc(a1-4)]GlcNAc(b1-2)Man(a1-3)[Fuc(a1-2)Gal(b1-3)[Fuc(a1-4)]GlcNAc(b1-2)Man(a1-3)]Man(b1-4)GlcNAc(b1-4)GlcNAc
# Outline: as §1
# [4] = biological target: Fuc(a1-2)Gal(b1-3)[Fuc(a1-4)]GlcNAc(b1-2)Man(a1-3)[Fuc(a1-2)Gal(b1-3)[Fuc(a1-4)]GlcNAc(b1-2)Man(a1-6)]Man(b1-4)GlcNAc(b1-4)GlcNAc
# Outline: as §1
# [5] = biological target: Fuc(a1-2)Gal(b1-4)Fuc(a1-3)]GlcNAc(b1-2)Man(a1-3)[Fuc(a1-2)Gal(b1-4)[Fuc(a1-3)]GlcNAc(b1-2)Man(a1-6)]Man(b1-4)GlcNAc(b1-4)GlcNAc
# Outline: as §1
# [6] = biological target: Fuc(a1-2)Gal(b1-4)[Fuc(a1-3)]GlcNAc(b1-2)Man(a1-3)[Fuc(a1-2)Gal(b1-4)[Fuc(a1-3)]GlcNAc(b1-2)Man(a1-6)]Man(b1-4)GlcNAc(b1-4)GlcNAc
# Outline: as §1
# [7] = biological target: Fuc(a1-2)[Gal(a1-3)]Gal(b1-3)GlcNAc(b1-3)GalNAc
# Outline: as §1
# [8] = biological target: Fuc(a1-2)[Gal(a1-3)]Gal(b1-4)GlcNAc(b1-2)Man(a1-3)[Fuc(a1-2)[Gal(a1-3)]Gal(b1-4)GlcNAc(b1-2)Man(a1-6)]Man(b1-4)GlcNAc(b1-4)[Fuc(a1-6)]GlcNAc
# Outline: as §1
# [9] = biological target: Fuc(a1-2)[Gal(a1-3)]Gal(b1-4)GlcNAc(b1-3)[Fuc(a1-2)[Gal(a1-3)]Gal(b1-4)GlcNAc(b1-6)]GalNAc
# Outline: as §1
# [10] = biological target: Fuc(a1-2)[Gal(a1-3)]Gal(b1-4)[Fuc(a1-3)]Glc
# Outline: as §1
# [11] = biological target: Fuc(a1-2)[GalNAc(a1-3)]Gal
# Outline: as §1
# [12] = biological target: Fuc(a1-2)[GalNAc(a1-3)]Gal(b1-3)GalNAc(a1-3)[Fuc(a1-2)]Gal(b1-4)GlcNAc
# Outline: as §1
# [13] = biological target: Fuc(a1-2)[GalNAc(a1-3)]Gal(b1-4)Glc
# Outline: as §1
# [14] = biological target: Fuc(a1-3)[Gal3S(b1-4)]Glc
# Outline: as §1
# [15] = biological target: Gal(b1-3)GalNAc(a1-3)[Fuc(a1-2)]Gal(b1-4)GlcNAc
# Outline: as §1
# [16] = biological target: Gal(b1-3)GlcNAc(b1-2)Man(a1-3)[GlcNAc(b1-4)][Gal(b1-3)GlcNAc(b1-2)Man(a1-6)]Man(b1-4)GlcNAc(b1-4)GlcNAc
# Outline: as §1
# [17] = biological target: Gal(b1-3)GlcNAc(b1-3)Gal(b1-4)GlcNAc(b1-3)Gal(b1-4)GlcNAc(b1-2)[Gal(b1-3)GlcNAc(b1-3)Gal(b1-4)GlcNAc(b1-3)Gal(b1-4)GlcNAc(b1-6)]Man(a1-6)[Gal(b1-3)GlcNAc(b1-3)Gal(b1-4)GlcNAc(b1-3)Gal(b1-4)GlcNAc(b1-2)Man(a1-3)]Man(b1-4)GlcNAc(b1-4)[Fuc(a1-6)]GlcNAc
# Outline: as §1
# [18] = biological target: Gal(b1-3)GlcNAc(b1-3)Gal(b1-4)[Fuc(a1-3)]GlcNAc
# Outline: as §1
# [19] = biological target: Gal(b1-3)[Fuc(a1-4)]GlcNAc(b1-2)Man
# Outline: as §1
# [20] = biological target: Gal(b1-4)GalNAc(b1-3)[Fuc(a1-2)]Gal(b1-4)GlcNAc
# Outline: as §1
# [21] = biological target: Gal(b1-4)GlcNAc(b1-2)Man(a1-3)[Gal(b1-4)GlcNAc(b1-2)Man(a1-6)]Man(b1-4)GlcNAc(b1-4)GlcNAc
# Outline: as §1
# [22] = biological target: Gal(b1-4)GlcNAc(b1-2)Man(a1-6)[Man(a1-3)]Man(b1-4)GlcNAc(b1-4)GlcNAc
# Outline: as §1
# [23] = biological target: Gal(b1-4)GlcNAc(b1-2)[Gal(b1-4)GlcNAc(b1-4)]Man(a1-3)[Gal(b1-4)GlcNAc(b1-2)Man(a1-6)]Man(b1-4)GlcNAc(b1-4)GlcNAc
# Outline: as §1
# [24] = biological target: Gal(b1-4)GlcNAc(b1-2)[Gal(b1-4)GlcNAc(b1-4)]Man(a1-3)[Gal(b1-4)GlcNAc(b1-2)[Gal(b1-4)GlcNAc(b1-6)]Man(a1-6)]Man(b1-4)GlcNAc(b1-4)GlcNAc
# Outline: as §1
# [25] = biological target: Gal(b1-4)GlcNAc(b1-2)[Gal(b1-4)GlcNAc(b1-4)]Man(a1-3)[GlcNAc(b1-4)][Gal(b1-4)GlcNAc(b1-2)Man(a1-6)]Man(b1-4)GlcNAc(b1-4)GlcNAc
# Outline: as §1
# [26] = biological target: Gal(b1-4)GlcNAc(b1-3)Gal(b1-3)GalNAc
# Outline: as §1
# [27] = biological target: Gal(b1-4)GlcNAc(b1-3)Gal(b1-4)GlcNAc(b1-2)Man(a1-3)[Gal(b1-4)GlcNAc(b1-3)Gal(b1-4)GlcNAc(b1-2)Man(a1-6)]Man(b1-4)GlcNAc(b1-4)[Fuc(a1-6)]GlcNAc
# Outline: as §1
binder,measurement,setting,value
B1,glycan array binding signal (z-score),[1],-0.19
same,glycan array binding signal (z-score),[2],1.41
same,glycan array binding signal (z-score),[3],-0.362
same,glycan array binding signal (z-score),[4],2.44
same,glycan array binding signal (z-score),[5],3.01
same,glycan array binding signal (z-score),[6],2.48
same,glycan array binding signal (z-score),[7],2.18
same,glycan array binding signal (z-score),[8],3.01
same,glycan array binding signal (z-score),[9],0.353
same,glycan array binding signal (z-score),[10],-0.047
same,glycan array binding signal (z-score),[11],-0.514
same,glycan array binding signal (z-score),[12],0.065
same,glycan array binding signal (z-score),[13],0.017
same,glycan array binding signal (z-score),[14],0.119
same,glycan array binding signal (z-score),[15],-0.653
same,glycan array binding signal (z-score),[16],1.05
same,glycan array binding signal (z-score),[17],2.69
same,glycan array binding signal (z-score),[18],-0.364
same,glycan array binding signal (z-score),[19],2.33
same,glycan array binding signal (z-score),[20],0.699
same,glycan array binding signal (z-score),[21],-0.067
same,glycan array binding signal (z-score),[22],0.098
same,glycan array binding signal (z-score),[23],-0.087
same,glycan array binding signal (z-score),[24],0.251
same,glycan array binding signal (z-score),[25],0.797
same,glycan array binding signal (z-score),[26],-0.714
same,glycan array binding signal (z-score),[27],8.23
